From PubChem
Sampled rows, rich in hits. Any-hit rate of the full collection: about 2.4%.
Tau fil binding – qHTS Assay for Tau Filament Binding; 2% of 71,000 active; recombinant tau filaments, thioflavin S fluorescence, 15 h; filaments grown with octadecylsulfate alongside compound; Potency, µM (highest dose often 57.1 µM), inactives show top-dose activity change, negative = inhibition; AID 596, 2007; Microtubule-associated protein tau (Homo sapiens), P10636;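 further: potency means the concentration at half of the fitted maximal effect; on the % scale 0 is the no-effect control and ±100 the full control effect; actives lower thioflavin S fluorescence by blocking filaments or displacing dye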
Target sequence (P10636 whole entry, looked up): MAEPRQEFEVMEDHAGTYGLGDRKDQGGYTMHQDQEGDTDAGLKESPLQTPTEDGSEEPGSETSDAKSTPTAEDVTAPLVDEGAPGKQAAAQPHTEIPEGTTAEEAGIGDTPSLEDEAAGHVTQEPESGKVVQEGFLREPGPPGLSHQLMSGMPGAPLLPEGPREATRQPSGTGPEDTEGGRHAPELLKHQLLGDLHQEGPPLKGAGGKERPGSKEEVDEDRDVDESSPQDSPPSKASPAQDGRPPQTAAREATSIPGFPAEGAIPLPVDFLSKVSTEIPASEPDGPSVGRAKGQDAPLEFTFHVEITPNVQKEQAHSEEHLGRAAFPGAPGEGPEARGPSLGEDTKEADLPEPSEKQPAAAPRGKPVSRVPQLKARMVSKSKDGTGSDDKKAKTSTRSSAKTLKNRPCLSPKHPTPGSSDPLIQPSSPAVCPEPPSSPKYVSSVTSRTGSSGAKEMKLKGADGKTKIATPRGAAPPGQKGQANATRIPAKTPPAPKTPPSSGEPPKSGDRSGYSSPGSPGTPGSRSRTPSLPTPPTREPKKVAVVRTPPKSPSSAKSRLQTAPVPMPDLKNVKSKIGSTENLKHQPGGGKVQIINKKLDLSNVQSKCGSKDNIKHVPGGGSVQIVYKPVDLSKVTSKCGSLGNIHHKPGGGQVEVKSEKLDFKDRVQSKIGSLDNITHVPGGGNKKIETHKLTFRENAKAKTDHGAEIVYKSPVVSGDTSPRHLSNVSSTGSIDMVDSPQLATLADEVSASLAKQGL
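Recombinant tau protein (human, 1 uM final) plus 30 uM ODS in HEPES pH 7.4 with NaCl, DTT and thioflavine S. Compound present from the start; fluorescence at 510 nm after 15 h, 37 C.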
DNA Pol III inh – qHTS Assay for Inhibitors of DNA Polymerase III Holoenzyme System; reconstituted DNA polymerase III holoenzyme replication, biochemical; Potency, µM (doses to about 57.1 µM), inactives show at the top dose activity change, negative = inhibition; 0.25% of 71,000 active; AID 603, 2007; further: potency means the concentration at half of the fitted maximal effect; on the % scale 0 is the no-effect control and ±100 the full control effect
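Reconstituted *E. coli* holoenzyme (0.35 nM Pol III, 1 nM beta, 154 nM SSB, 2 nM primase) was preincubated with compound for 15 min at RT. Synthesis on 1.4 nM ssM13Gori ran 35 min, then was stopped with PicoGreen/EDTA and read as dsDNA fluorescence.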
BRCT inh red – qHTS Assay for Inhibitors of BRCT-Phosphoprotein Interaction (Red Fluorophore) | Potency, µM (doses to about 76.9 µM), for inactives: top-dose activity change, negative = inhibition, most hits filed as inhibitors | AID 892, 2007 | 0.03% of 75,000 active | BRCT-phosphopeptide binding, red fluorescence polarization; further: on the % scale 0 is the no-effect control and ±100 the full control effect
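Fluorescence polarization: 100 nM His-tagged BRCA1 BRCT with 100 nM TAMRA-labelled phospho-BACH1 decapeptide, phosphate buffer pH 7.3 with 150 mM NaCl, DTT, 0.01% Tween 20; 12 min RT. Binding inhibition seen as FP decrease.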
Hsp90 Hop PPI – qHTS Assay for Disrupters of an Hsp90 Co-Chaperone Interaction; Hsp90 C-terminal peptide / TPR2A (Hop) interaction, human; AlphaScreen TPR2A-His6 binding biotin-Hsp90 C-terminal peptide; Potency, µM (doses to about 57 µM), for the others: at the top dose activity change, negative = inhibition; 0.44% of 71,000 active; AID 595, 2007; active means well fitted curve in either direction with a large enough effect; inconclusive means small, poorly fitted or top-dose-only effect, or another doubt; further: potency means the concentration at half of the fitted maximal effect; on the % scale 0 is the no-effect control and ±100 the full control effect
BRCT PPI green – qHTS Assay for Inhibitors of BRCT-Phosphoprotein Interaction (Green Fluorophore); Breast cancer type 1 susceptibility protein (Homo sapiens), P38398; Potency, µM (series often up to 76.9 µM), for the others: at the top dose activity change, negative = inhibition, hits mostly inhibitors; AID 875, 2007; BRCA1 BRCT-phosphopeptide binding, green fluorescence polarization; 0.05% of 75,000 active;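 further: potency means the concentration at half of the fitted maximal effect; plate controls were peptide without protein for full effect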
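Compounds were incubated for 12 min at room temperature with a complex of 100 nM fluorescein-tagged pBACH1 decapeptide and 250 nM His-tagged BRCT protein. Buffer was phosphate pH 7.3 with EDTA, DTT and Tween 20. Disruption of binding lowers the polarization signal.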
YjeE inh – qHTS Assay for Inhibitors of YjeE. tRNA threonylcarbamoyladenosine biosynthesis protein TsaE (Escherichia coli (strain …. purified YjeE enzyme, qHTS inhibition assay. Potency, µM. 0.05% of 71,000 active
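Fluorescence polarization of a BODIPY Texas Red–ADP probe (2 uM) bound to purified YjeE (10 uM) was read after 15 min room-temperature incubation with compounds. Loss of polarization marks inhibitors; ADP serves as titrated control.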
Hsp90 TPR2A CRC – Confirmation Concentration-Response Assay and Counterscreen for Disrupters of an Hsp90 Co-Chaperone Interaction; shares compounds with Hsp90 Hop PPI; AlphaScreen TPR2A-His6 / biotin-Hsp90 peptide binding; activity, negative = inhibition, % at 40 µM or 46 µM, hits read low; 100% of 45 active; AID 632, 2007;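 active means compound lowering the Hsp90 and TPR2A binding signal, whether or not the linker counterscreen also flagged it as an artifact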
Tau ThS bind – Tau ThS binding assay; AID 911, 2007; shares compounds with Tau fil binding; recombinant tau filaments, Thioflavin S fluorescence displacement; Potency, µM; 40% of 60 active; calls by dose curve
aSyn ThS bind – Alpha-synuclein ThS binding assay. shares compounds with Tau fil binding. recombinant alpha-synuclein fibrils, ThS fluorescence displacement. Potency, µM. 40% of 60 active. AID 937, 2007; calls by dose curve
Abeta ThS displ – Beta amyloid ThS binding assay; shares compounds with Tau fil binding; Abeta1-42 fibrillization, thioflavin S fluorescence, overnight 37 C; Potency, µM; 50% of 60 active; AID 956, 2007; calls by dose curve
An asterisk follows results filed as active; i = inactive; ? = inconclusive; · = no result shown; [ ] = dose if it differs, or a comment. Unless noted, the call rests on the fitted dose curve; in most records, active means well fitted curve in the direction sought with a large enough effect; inconclusive means small, poorly fitted or top-dose-only effect, or another doubt; inactive means no such curve, though single readings can be large; an effect the other way counts as inactive or inconclusive.

SMILES	Tau fil binding	DNA Pol III inh	BRCT inh red	Hsp90 Hop PPI	BRCT PPI green	YjeE inh	Hsp90 TPR2A CRC	others
CN1CC[C@@]2(CCN3CCc4c(oc5ccccc45)[C@@H]3C2)N(C)C1=O	5%	-7%	-3%	-6%	-2%	i	·
COc1cc(NCC[C@@H]2CCCCN2)c2ncccc2c1	-19%[11.4 µM]	-15%[11.4 µM]	-2%[15.4 µM]	-8%[11 µM]	0%[15.4 µM]	i	·
O=C(O)C12CC3(C(=O)O)CC(C(=O)O)(CC(C(=O)O)(C1)C3=O)C2=O	-3%[11.4 µM]	-16%[11.4 µM]	0%[15.4 µM]	0%[11 µM]	-2%[15.4 µM]	i	·
CCOC(=O)N1CCN(c2c(NCCCN(CC)Cc3ccccc3)c(=O)c2=O)CC1	4%	-3%	-1%	-1%	-2%	i	·
CCOCCCn1c(=N)c(C(=O)NCc2ccc3c(c2)OCO3)cc2c(=O)n3cccc(C)c3nc21	0.63µM*	-10%	-3%	-5%	-1%	i	·	Tau ThS bind=9.5µM*;aSyn ThS bind=2.2µM*;Abeta ThS displ=3µM*
C=C[C@@]1(C)C=C2CC[C@@H]3[C@](C)(CCC[C@@]3(C)C(=O)O)[C@H]2CC1	6%	-7%	·	1%	·	i	·
O=C(Nc1nnc(-c2ccccc2)s1)c1ccc(Cl)c(S(=O)(=O)N2CCOCC2)c1	2%[11.4 µM]	-2%[11.4 µM]	0%	-7%[11 µM]	-3%	i	·
O=C(NCCCn1ccnc1)Nc1ccc(Cl)c(Cl)c1	-2%	-6%	-1%	7.9µM*	0%	i	-98*[alpha-screen platform artifact]
O=C(O)NCC1CCCCC1 (tested in a mixture with another compound)	2%[11.4 µM]	-2%[11.4 µM]	0%[15.4 µM]	-2%[11 µM]	-2%[15.4 µM]	i	·
O=C1c2cc([N+](=O)[O-])ccc2-c2ccc3c4ccc5c6c(ccc(c7ccc1c2c73)c64)C(=O)c1cc([N+](=O)[O-])ccc1-5	1.6µM*	4µM*	-7%[15.4 µM]	?	-4%[15.4 µM]	i	·
CN1CCc2c(sc(/N=C/c3cccs3)c2C(N)=O)C1	i	8%	0%	-7%	11%	i	·
CCO	3%	-2%	-2%	3%	1%	i	·
Cc1nc(N)sc1-c1csc(Nc2ccc(Cl)cn2)n1	16µM*	1%	-1%	-27%	1%	i	·
c1ccc(-c2cccc(N3CCCC4(CCNCC4)C3)c2)cc1	?	-8%	0%	-13%	-1%	i	·
O=c1oc2c(O)c(O)cc3c(=O)oc4c(O)c(O)cc1c4c23	?	0.005µM*	-5%	32µM*	-10%	i	·
O=C(CSc1cccc2cccnc12)N1CCCC1	-15%	-4%	1%	10µM*	0%	i	-99*[alpha-screen platform artifact]
CCOC(=O)N1CCN(c2cc(NCCC(=O)O)c3c4c(onc24)-c2ccccc2C3=O)CC1	13µM*	-24%	-9%	?	-2%	i	·
O=C(NC1CCCCC1)c1ccc(Cc2nc3ccccc3[nH]2)cc1	·	·	-1%	·	-1%	·	·
Oc1ccccc1C1Nc2cccc3cccc(c23)N1	3.2µM*	-15%	-2%	?	-3%	i	·	Tau ThS bind=3.3µM*;aSyn ThS bind=8µM*;Abeta ThS displ=3.8µM*
CCNC(=O)[C@@H]1O[C@@H](n2cnc3c(NCc4ccccc4)ncnc32)[C@@H](O)[C@H]1O	10%	1%	·	-8%	·	i	·
Cc1ccc(S(=O)(=O)CCc2nnc(NC(=O)c3ccccn3)s2)cc1	8%	-1%	-1%	6.3µM*	1%	i	-100*[alpha-screen platform artifact]
Cn1c(=Nc2ccc(N3CCOCC3)cc2)ccc2ccccc21	2µM*	-6%	-1%	4%	-2%	i	·	Tau ThS bind=?;aSyn ThS bind=i;Abeta ThS displ=i
O=C(CSc1nnc(-c2ccccc2)o1)c1nnc(-c2ccccc2)o1	4µM*	0%	0%	-19%	10%	i	·
Nc1ccc(O)c(-c2nc3ccccc3s2)c1	3.2µM*	-7%	1%	-24%	-1%	i	·	Tau ThS bind=?;aSyn ThS bind=?;Abeta ThS displ=9.2µM*
CS(=O)(=O)N(CC(=O)O)c1ccccc1	·	·	0%	·	-3%	·	·
CCOC(=O)c1c(C)oc2c1c(C(c1ccncc1)N1CCOCC1)c(O)c1ccccc12 (configuration not stated)	13µM*	-3%	-1%	-20%	-1%	i	·
O=C1c2oc3ccc(F)cc3c(=O)c2C(c2cccc(O)c2)N1CCCN1CCOCC1 (configuration not stated)	-22%	-10%	1%	-3%	-2%	i	·
CCOC(=O)c1cccc(NC(=O)c2cccnc2)c1	6%	-4%	0%	-1%	-1%	i	·
COc1ccc2nc3c(nc2c1)C(=O)c1ccccc1-3	·	·	2%	·	0%	·	·
CCOc1cccc(=O)c2c(C)n(Cc3ccco3)c(C)c12	4µM*	-3%	0%	-9%	35%	i	·
